Rango-impB inh: prevents formation of the Rango-importin beta complex; Potency, µM (top dose mostly 92.2 µM), for inactives: top-dose inhibition of complex formation; Rango CFP/YFP FRET sensor + importin beta, 45 min; Q14974; 340,000 compounds, 0.031% hits;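 further: potency means the concentration at half of the fitted maximal effect; 0% = DMSO wells and 100% = buffer wells lacking importin beta; nearly all actives have a fitted effect of over 15% in size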
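Inhibition scored from the CFP 486 nm/YFP 530 nm FRET ratio 45 min after adding 0.125 microM importin beta to 50 nM Rango biosensor preincubated 5 min with compound (room temperature, PBS with DTT, Tween-20, BSA). No-importin wells as positive control.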
Rango release inh: inhibitors of RanGTP-induced Rango-importin beta complex dissociation | AID 540253 | Biochemical FRET Rango-importin beta, RanGTP-induced dissociation | 340,000 compounds, 0.071% hits | O95149+P62826 | Potency, µM (highest dose often 46.1 µM), without a hit: at the top dose activity change, negative = inhibition; further: potency means the concentration at half of the fitted maximal effect; % of control where 0% means no effect; nearly all actives have a fitted effect of over 45% in size
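Compounds sat 5 min at room temperature with 0.1 uM Rango biosensor plus 0.25 uM importin beta, then FRET pre-read. RanGTP-RCC1 (0.6 uM Ran, 2mM GTP, 0.2 uM RCC1) added for 45 min, and the CFP/YFP post-read measured blocked complex dissociation.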
MBNL1 CUG block: blocks human MBNL1 binding to CUG repeat RNA | TR-FRET MBNL1-His/biotin-(CUG)12 binding, 665/545 ratio | Potency, µM (doses to about 57.5 µM), without a hit: top-dose activity change, negative = inhibition, hits mostly inhibitors | 280,000 compounds, 0.036% hits | AID 2675; active means well fitted inhibition curve with a large enough effect in the signal ratio, with a control signal flat, not every such curve was filed as active; inconclusive means small, poorly fitted or top-dose-only effect, or effect the other way, or a change in a side signal; inactive means no such curve, though single readings can be large or run the other way; the % refers to the signal ratio; further: potency means the concentration at half of the fitted maximal effect; on the % scale 0 is the no-effect control and ±100 the full control effect
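Inhibition of protein-RNA binding appears as loss of TR-FRET between terbium anti-His antibody on MBNL1-His and streptavidin-XL665 on biotin-(CUG)12. Activity is normalized to buffer-only and uninhibited-complex controls.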
CBFb RUNX1 block: CBF-beta/RUNX1 interaction disruption; Q01196+Q13951; AlphaScreen CBFb-His/RUNX1-biotin binding, biochemical; Potency, µM (doses to about 59.8 µM), without a hit: top-dose activity, negative = inhibition, usual class: inhibitors; 230,000 tested, under 10 active; AID 1477; active means well fitted curve in the direction sought with a large enough effect; inconclusive means small, poorly fitted or top-dose-only effect, or effect the other way, or another doubt; inactive means no such curve, though single readings can be large or run the other way; further: % of control where 0% means no effect
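Room-temperature protein-protein interaction test with 30 nM each of His-tagged CBF-beta and biotinylated RUNX1, 15 min with compound, then 90 min with nickel plus streptavidin beads. Signal read in AlphaScreen mode.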
ClpP mod: qHTS Assay for Activators of ClpP; purified B. subtilis ClpP, FRET peptide cleavage, 20 min; AID 651965, 2013; ATP-dependent Clp protease proteolytic subunit (Bacillus subtilis (strain 168)), P80244; 340,000 compounds, 1.9% hits; Potency, µM (series often up to 57.5 µM), without a hit: top-dose activity change, negative = active; active means well fitted falling curve with a large enough effect; inconclusive means small, poorly fitted or top-dose-only effect; inactive means no such curve, though single readings can be large or run the other way; further: potency means the concentration at half of the fitted maximal effect; the source files actives as falling curves though it sought activators and does not explain the sign; nearly all actives have a fitted effect of over 65% in size
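ClpP 10 microg/mL final, pH 8 Tris/KCl buffer with BSA, glycerol, Tween-20; compound pinned in; FRET-FV substrate; RT 20 min; Ex320/Em430; ΔFRET vs ADEP 5.8 microM, DMSO, no enzyme.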
* hit, by the source's call; ? = inconclusive; · = not tested or not shown; [ ] = another dose, or the depositor's remark. Many of the other results were omitted from the sample, so hits are more common in it than they were. Unless noted, the call rests on the fitted dose curve.

SMILES	Rango-impB inh	Rango release inh	MBNL1 CUG block	CBFb RUNX1 block	ClpP mod
Clc1cccc(-c2cc3nc4c(c(N5CCOCC5)n3n2)CCCC4)c1	1%	-1%	0%	23%	32µM*
COc1cc(C(=O)Nc2cc(C)ccc2C)ccc1OCc1c(C)noc1C	3%	17%	·	·	·
CC1CCN(C(=O)CSc2nc3c(c(=O)n2C)SCC3)CC1	0%	10%	0%	·	28µM*
O=C(Nc1ccc2oc(-c3ccccc3Cl)nc2c1)c1ncn[nH]1	-4%	-9%	0%	-4%	-29%
CCOc1ccc(-n2c(C)nc3cc(C(=O)NCCN4CCOCC4)ccc32)cc1	?	-7%	-3%	1%	-4%
Cc1ccccc1Nc1nc(-c2ccccc2)c(C(=O)Nc2cccnc2)s1	1%	0%	35%	4%	4%
Cc1cccc(C)c1NC(=O)COC(=O)CCC(=O)c1cccs1	-3%	-4%	-6%	-4%	0%
O=C(Cn1c(-c2cccs2)cc2ccccc21)N1CCN(c2ccc(Cl)cc2)CC1	·	·	·	·	10µM*
Cc1nc(N2CCOCC2)c2c(C(=O)N3CCN(c4cc(Cl)ccc4C)CC3)c(C)oc2n1	·	·	·	·	2%
Cc1ccc2nc(CS)[nH]c2c1	·	·	·	·	10%
COc1ccccc1C(=O)Nc1nc(-c2ccc3c(c2)OCCO3)cs1	5%	3%	41%	11%	25µM*
Cc1cc(F)ccc1S(=O)(=O)Nc1ccccc1C(=O)Nc1ccccc1-c1nc2ccccc2[nH]1	1%	0%	·	21%	32µM*
CCCn1c(-c2ccc(F)cc2)nc2c(NCCCCN(C)C)nc(C)nc21	·	·	·	15%	·
CCC(C)(C)n1nnnc1CN(Cc1ccc(Cl)cc1)Cc1ccco1	-3%	2%	?	18%	-1%
CCCC(=O)OCC(=O)NCc1ccc(Cl)cc1	-1%	-1%	-6%	12%	·
O=C(c1cc(-c2cccs2)nc2ccccc12)N1CCN(S(=O)(=O)c2cccc(F)c2)CC1	1%	-4%	10%	0%	28µM*
Cc1ccc(-c2csc3ncnc(-n4cnc5ccccc54)c23)cc1	1%	-1%	-13%	2%	28µM*
COc1ccc(C2C(C#N)=C(C)NC3=C2C(=O)CC(C)(C)C3)c(OC)c1 (stereo unspecified)	-1%	-9%	9%	13%	?
O=C(Cn1c(=O)oc2cc(Cl)ccc21)Nc1cccc(C(F)(F)F)c1	·	·	·	·	-1%
CCOC(=O)c1c(Nc2ccc(C)cc2)nnc(-c2ccccc2)c1-c1ccccc1	·	·	·	·	-3%
COC(=O)Cn1c(SCCOc2ccccc2OC)nc2ccccc21	·	·	·	·	-1%
CCN(CC)CCCNC(=O)c1ccccc1C	-2%	-3%	-6%	9%	0%
CCC(C(=O)Nc1cc(-c2nc3cccnc3s2)ccc1C)c1ccccc1 (stereo unspecified)	·	·	·	·	35µM*
CCOc1ccccc1-c1nc2c(C(C)(C)C)nn(C)c2c(=O)[nH]1	·	·	8%	2%	·
CCCCC(=O)NCc1ccc(Cl)cc1	-4%	-5%	-11%	2%	20µM*
SMILES	Rango-impB inh	Rango release inh	MBNL1 CUG block	CBFb RUNX1 block	ClpP mod
C(=N\n1cnnc1)/c1nc2ccccc2[nH]1	-3%	-9%	6%	0%	16µM*
Cc1ccnc(-n2c(C)cc(/C=N/NC(=O)COc3cccc4cccnc34)c2C)c1	2%	-17%	1%	-3%	14µM*
CCOCCn1ccc2c(OCC(=O)Nc3cc(C(F)(F)F)ccc3Cl)cccc2c1=O	·	·	·	·	-3%
Cc1ccc(CN2CCNC(=O)C2CC(=O)NCc2cc(C)n(C)n2)cc1 (stereo unspecified)	?	-14%	15%	·	32µM*
O=C(O)Cn1cc(/C=C2/NC(=O)N(c3ccc(Cl)cc3)C2=O)c2ccccc21	?	10µM*	?	-5%	-3%
COc1ccccc1C1/C(=C(/O)c2ccc(C)cc2)C(=O)C(=O)N1CC(C)O (stereo unspecified)	0%	-9%	4%	-1%	28µM*
CC(=O)N1CCc2cc(S(=O)(=O)CCC(=O)O)ccc21	-1%	-16%	5%	1%	32µM*
COc1nc(-c2ccc(C)cc2)ccc1-c1noc(-c2ccco2)n1	?	0%	11%	2%	28µM*
Cc1ccc(C(=O)Nc2ccc3c(c2)nc2n3CCSC2)cc1	3%	3%	1%	-9%	0%
Cc1cc2nn(-c3ccc(F)cc3)nc2cc1N	?	9.2µM*	16%	·	·
C[n+]1cn(/N=C/c2ccccc2)c2ccccc21	-3%	4%	-19%[11.5 µM]	-12%	-2%
COc1ccc2c(c1OC)C(=O)OC2Nc1nc(-c2ccc(-c3ccccc3)cc2)cs1 (stereo unspecified)	5%	7%	36%	-2%	16µM*
NC(CC(=O)Nc1ccc(Oc2cc(F)c(F)cc2Br)cc1)C(=O)O (stereo unspecified)	·	·	·	7%	·
CCOC(=O)C1=C(C)NC2=C(C(=O)CC(C)(C)C2)C1c1cccc(C)n1 (stereo unspecified)	?	?	1%	2%	32µM*
COc1ccc(NC(=S)N2CCN(S(=O)(=O)c3ccc(F)cc3)CC2)cc1	-5%	2%	3%	·	0%
Cc1ccc(NC(=O)Nc2csc3c2CCCC3)c(C)c1	·	·	·	·	2%
CCOc1ccc(NC(=O)CSc2nnc(C)n2C2CC2)cc1S(=O)(=O)N1CCCC1	0%	12%	·	·	25µM*
CCOc1cc2c(C#N)c(N3CCNCC3)nc(N)c2c(N)n1	?	-17%	?	2%	35µM*
COc1cc(C=O)ccc1OCc1cccc(Br)c1	2%	-5%	-15%	?	25µM*
Cc1cc(C)nc(-n2nc(C)cc2NC(=O)COC(=O)CCC(=O)c2cccs2)n1	-4%	4%	4%	2%	28µM*
COc1ccc(-c2cn3cc(Cl)ccc3n2)cc1OC	3%	5%	4%	2%	?
Cc1ccc(NC(=O)C(C)c2ccc(-c3ccccc3)c(F)c2)cc1 (stereo unspecified)	3%	33%	-2%	19%	35µM*
